Only some compounds are listed: those with a hit (about 0.86% of all), similar ones and a draw of the others.
IDE cell activ: activators of human insulin-degrading enzyme in cells | P14735 | HEK cells, FAbeta-B cleavage, fluorescence polarization; 0% vehicle, 100% cell-free pure enzyme wells | activation, % at 5.96 µM | actives 0.073% (n = 340,000);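 active means activation above the mean of all tested compounds plus 3 SD, set per screening campaign, cut at about 17% in these data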
Target sequence (P14735 whole entry, looked up): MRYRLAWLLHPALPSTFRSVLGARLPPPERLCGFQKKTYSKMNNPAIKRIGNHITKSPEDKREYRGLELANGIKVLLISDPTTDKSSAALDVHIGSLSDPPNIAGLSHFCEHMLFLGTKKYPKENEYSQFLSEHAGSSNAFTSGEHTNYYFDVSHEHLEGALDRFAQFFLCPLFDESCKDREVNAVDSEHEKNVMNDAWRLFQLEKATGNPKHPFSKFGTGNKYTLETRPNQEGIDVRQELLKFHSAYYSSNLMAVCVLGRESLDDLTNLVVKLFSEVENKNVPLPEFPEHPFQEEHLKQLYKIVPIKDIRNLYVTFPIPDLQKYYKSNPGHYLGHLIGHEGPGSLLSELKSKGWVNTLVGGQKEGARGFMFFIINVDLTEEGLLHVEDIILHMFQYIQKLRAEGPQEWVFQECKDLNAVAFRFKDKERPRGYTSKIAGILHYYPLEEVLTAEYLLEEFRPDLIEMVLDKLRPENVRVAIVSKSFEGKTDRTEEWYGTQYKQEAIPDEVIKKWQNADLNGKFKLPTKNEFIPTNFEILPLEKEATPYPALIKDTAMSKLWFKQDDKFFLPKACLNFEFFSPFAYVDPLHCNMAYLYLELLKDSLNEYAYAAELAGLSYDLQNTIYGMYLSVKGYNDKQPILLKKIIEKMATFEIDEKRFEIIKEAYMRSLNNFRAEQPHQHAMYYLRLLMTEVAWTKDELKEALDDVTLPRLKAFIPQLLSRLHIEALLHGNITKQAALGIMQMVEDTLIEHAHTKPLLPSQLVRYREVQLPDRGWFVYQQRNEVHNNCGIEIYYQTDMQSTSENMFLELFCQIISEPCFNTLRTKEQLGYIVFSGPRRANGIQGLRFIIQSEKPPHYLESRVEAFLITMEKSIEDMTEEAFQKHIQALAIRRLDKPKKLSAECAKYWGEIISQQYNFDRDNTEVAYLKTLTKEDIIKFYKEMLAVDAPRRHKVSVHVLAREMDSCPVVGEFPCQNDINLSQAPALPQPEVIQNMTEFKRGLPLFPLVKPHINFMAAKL
TLR4 MyD88 comp: blocks binding of human TLR4 to MyD88; inhibition, % at 8.4 µM; O00206+Q99836; HeLa CL3-4 TLR4/MyD88 BLA complementation, FRET ratio; actives 0.18% (n = 200,000); AID 861; in the data active means inhibition above about 25%
TLR9-MyD88 block: inhibitors of human TLR9-MyD88 binding; CHO BLA complementation TLR9-MyD88, CCF4 FRET ratio; inhibition, % at 4.98 µM; actives 0.21% (n = 340,000);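 active means inhibition above the mean over all tested compounds plus 3 SD, cut at about 21% in these data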
NOD2 RIPK2 PPI: inhibitors of human NOD2-RIPK2 interaction. inhibition, % at 4.98 µM. actives 0.38% (n = 360,000). CHO BLA complementation NOD2-RIPK2, CCF4 ratio; in the data active means inhibition above about 21%
IDE cell inh: inhibits human insulin-degrading enzyme in HEK cells. inhibition, % at 5.59 µM. P14735. actives 0.41% (n = 320,000). FAbetaB cleavage, fluorescence polarization;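 active means percent inhibition above the average of all tested compounds plus 3 SD, set per screening campaign, cut at about 16% in these data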;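 further: IDE supplied by intact live HEK cells; FP after avidin binding of uncleaved biotin substrate so inhibition keeps polarization high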
TLR4-MyD88 conf: confirmation of human TLR4-MyD88 binding inhibitors; shares compounds with TLR4 MyD88 comp; HeLa CL3-4 BLA complementation, CCF4 FRET ratio; inhibition, % at 8.4 µM; actives 50% (n = 350); AID 941;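 active means mean inhibition across three repeat runs above about 25% carried over from the earlier screen, limit read from the data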
BLA inh HeLa: inhibits beta-lactamase activity, counter-screen to TLR4-MyD88 binding inhibitors; shares compounds with TLR4 MyD88 comp; HeLa BLA reporter, CCF4 FRET ratio; inhibition, % at 8.4 µM; actives 63% (n = 350); AID 1237;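 active means mean inhibition over three repeats above about 26% taken from the earlier screen, limit read from the data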;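 further: HeLa cells stably expressing beta-lactamase reporter as counterscreen for TLR4-MyD88 inhibitors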
IDE inh confirm: confirmation of human insulin-degrading enzyme inhibitors in cells. shares compounds with IDE cell inh. HEK cells, FAbetaB cleavage, fluorescence polarization. inhibition, % at 5.59 µM. actives 51% (n = 1,200). AID 435028;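 active means mean inhibition across triplicate wells above the cutoff set by the earlier primary insulin-degrading enzyme screen, cut at about 16% in these data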
HEK cytotox: kills HEK cells in IDE inhibitor counter-screen. shares compounds with IDE cell inh. HEK293 cytotoxicity, ATP luminescence. inhibition, % at 5.59 µM. actives 28% (n = 1,200); in the data active means inhibition above about 22%
TLR9-MyD88 cf: confirmation of human TLR9-MyD88 binding inhibitors. shares compounds with TLR9-MyD88 block. CHO TLR9/MyD88 BLA complementation, CCF4 FRET ratio. inhibition, % at 4.98 µM. actives 51% (n = 680);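 active means mean inhibition across three repeats above about 21% taken from the earlier screen, limit read from the data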;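 further: blue over green emission ratio reports constitutive TLR9 MyD88 association via BLA complementation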
BLA counter-1: non-selective beta-lactamase inhibitors in TLR9-MyD88 counter-screen | shares compounds with TLR9-MyD88 block | CHO-BLA cells, CCF4 FRET ratio, BLA reporter | inhibition, % at 4.98 µM | actives 7% (n = 680) | AID 540251;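 active means mean inhibition above a 50% cutoff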;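 further: counterscreen of TLR9-MyD88 hits on CMV-driven BLA in CHO-K1 cells; higher means less blue over green ratio so more BLA blockade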
TLR9 CHO tox: counter-screen for TLR9-MyD88 inhibitors: cytotoxicity in CHO cells. shares compounds with TLR9-MyD88 block. luminescence. inhibition, % at 4.98 µM. actives 39% (n = 680). AID 588336; in the data active means inhibition above about 11%
NOD2-RIPK2 conf: NOD2-RIPK2 interaction inhibition confirmed. shares compounds with NOD2 RIPK2 PPI. CHO cells, NOD2-RIPK2 BLA complementation, CCF4 FRET. actives 70% (n = 1,200). inhibition, % at 4.98 µM. AID 624370;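 active means mean inhibition across replicates above a set limit taken from the earlier primary screen, cut at about 21% in these data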
BLA counter-2: hits BLA reporter in NOD2-RIPK2 inhibitor counterscreen; shares compounds with NOD2 RIPK2 PPI; CHO BLA reporter, CCF4 FRET ratio; inhibition, % at 4.98 µM; actives 57% (n = 1,200); AID 624371;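 active means mean inhibition above the low-control mean inhibition plus three low-control SD, cut at about 11% in these data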
Large screens that a line does not name were inactive (follow-up assays come after a bar, where shown).

CC(C)OC(=O)c1sc2nc(-c3ccccc3)ccc2c1N	TLR4 MyD88 comp 48.8, TLR9-MyD88 block 37.9, NOD2 RIPK2 PPI 24.4 | TLR4-MyD88 conf 48.3 | BLA inh HeLa 77.1 | TLR9-MyD88 cf 42.0 | BLA counter-1 inactive | TLR9 CHO tox inactive | NOD2-RIPK2 conf 63.9 | BLA counter-2 73.5
COc1cc2c3nnc(-c4ccc(F)cc4)c-3cn(Cc3cccc(C)c3)c2cc1OC	TLR4 MyD88 comp 44.2, TLR9-MyD88 block 41.5, NOD2 RIPK2 PPI 55.0 | TLR4-MyD88 conf inactive | BLA inh HeLa 59.9 | TLR9-MyD88 cf 26.1 | BLA counter-1 inactive | TLR9 CHO tox inactive | NOD2-RIPK2 conf 73.1 | BLA counter-2 75.3
COc1ccc(C(=O)c2sc3nc(-c4ccccc4)ccc3c2N)cc1	TLR4 MyD88 comp 46.9, TLR9-MyD88 block 40.4, NOD2 RIPK2 PPI 50.1, IDE cell inh 21.5 | TLR4-MyD88 conf 51.8 | BLA inh HeLa 85.9 | IDE inh confirm 19.5 | HEK cytotox inactive | TLR9-MyD88 cf 52.0 | BLA counter-1 52.5 | TLR9 CHO tox inactive | NOD2-RIPK2 conf 72.8 | BLA counter-2 78.8
COc1cc2c3nnc(-c4ccc(F)cc4)c-3cn(Cc3ccc(C)cc3)c2cc1OC	TLR4 MyD88 comp 47.7, TLR9-MyD88 block 26.6, NOD2 RIPK2 PPI 50.6 | TLR4-MyD88 conf 25.7 | BLA inh HeLa 81.2 | TLR9-MyD88 cf 58.7 | BLA counter-1 61.1 | TLR9 CHO tox inactive | NOD2-RIPK2 conf 84.2 | BLA counter-2 85.7
CCN1CCN(c2ccc(NC(=O)c3ccc([N+](=O)[O-])o3)cc2Cl)CC1	TLR4 MyD88 comp 29.9, NOD2 RIPK2 PPI 31.0 (no result: IDE cell inh) | TLR4-MyD88 conf inactive | BLA inh HeLa inactive | NOD2-RIPK2 conf 25.5 | BLA counter-2 15.9
Cc1nn(C)c(C)c1N1C(=O)c2cccc3c(N)ccc(c23)C1=O	TLR4 MyD88 comp 29.4, TLR9-MyD88 block 29.0, NOD2 RIPK2 PPI 34.0 | TLR4-MyD88 conf inactive | BLA inh HeLa 44.1 | TLR9-MyD88 cf inactive | BLA counter-1 inactive | TLR9 CHO tox inactive | NOD2-RIPK2 conf 43.9 | BLA counter-2 44.0
COc1ccc(C(=O)NCc2ccco2)cc1S(=O)(=O)NC1CC1	none (no result: TLR4 MyD88 comp)
Cc1cc(Cl)n2c(nc3cc(F)c(F)cc32)c1C#N	TLR4 MyD88 comp 75.4, TLR9-MyD88 block 70.9, NOD2 RIPK2 PPI 63.3 (no result: IDE cell inh) | TLR4-MyD88 conf 71.7 | BLA inh HeLa 86.3 | TLR9-MyD88 cf 66.3 | BLA counter-1 54.2 | TLR9 CHO tox 100.9 | NOD2-RIPK2 conf 89.5 | BLA counter-2 82.2
CC(Sc1ccccc1)C(=O)NCC1COc2ccccc2O1 (stereo not drawn)	none (no result: TLR4 MyD88 comp)
COc1ccc2cc(-c3ccsc3)ncc2c1	none (no result: TLR4 MyD88 comp)
O=C(Nc1ccc2c(c1)OCCO2)C(c1ccccc1F)n1c(=O)c(-c2ccco2)nc2ccccc21 (stereo not drawn)	none (no result: IDE cell activ, TLR4 MyD88 comp, TLR9-MyD88 block, IDE cell inh)
